What all share (test): NCI-60 one-dose screen, 48 h (100 = growth as untreated, 0 = no growth, -100 = all killed)
What all share (settings): 10 µM unless noted

Test [1] has as its system SR leukemia.
The test system of test [2] is RPMI-8226 leukemia.
The test system of test [3] is OVCAR-8 ovarian.
For test [4], the system named is OVCAR-5 ovarian.
Test [5] deals with OVCAR-4 ovarian.
In test [6] the test system is SK-OV-3 ovarian.
The test system of test [7] is IGROV1 ovarian.
Test [8] has as its system OVCAR-3 ovarian.
Test [9] has as its system HS 578T breast.
The subject of test [10] is NCI/ADR-RES ovarian.

Molecules are shown by their SMILES. Compounds without any hit were thinned out: in the full panel of roughly 83,000, 20% have a hit.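 Results are percent growth after 48 hours of single-concentration exposure. 100 means growth as in untreated cells, lower positive values show inhibition; negative values down to -100 show cell death.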 The source made the active and inactive calls. Rule for the calls: active = growth percent below 10; inactive = the rest.

`C(=N\Nc1nc(N/N=C/c2ccc3c(c2)OCO3)nc(N2CCCCC2)n1)/c1ccc2c(c1)OCO2`: the growth in test [1] is 0.113% (active); in test [2] it was 56.2% (inactive); in [3], 90.1% (inactive); in test [4], 118% (inactive); in test [5] it was 110% (inactive); in [6], 140% (inactive). The growth is 76.9% (inactive) in [7], 105% (inactive) in test [8], 104% (inactive) in test [9] and 85.5% (inactive) in [10].
For `CC(C)NC(=O)c1cc(-c2ccc(NC(=O)Nc3ccc(F)cc3)cc2)nc2cccnc12`, the growth in test [1] is 94.3% (inactive); in [2], 109% (inactive); in [3], 105% (inactive); in [4], 109% (inactive); in test [5], 104% (inactive); in [6], 112% (inactive). For the same compound, the growth is 110% (inactive) in [7], 115% (inactive) in [8], 109% (inactive) in test [9] and 104% (inactive) in test [10].
As for `CC1(C)CC[C@]2(C(=O)O)CC[C@]3(C)C(=CC[C@@H]4[C@@]5(C)CC[C@H](NOCCCN)C(C)(C)[C@@H]5CC[C@]43C)[C@@H]2C1`, the growth in [1] was -8% (active); in test [2] it was 34.7% (inactive); in test [3], 95.2% (inactive); in test [4] it was 100% (inactive); in [5] it was 95.2% (inactive); in test [6] it was 95.8% (inactive). The growth in test [7] was 99.3% (inactive); in test [8], 95.6% (inactive); in [9], 87.1% (inactive); in [10], 99.4% (inactive).
As for `CC1=C(C)C(=O)C(Nc2ccc(C)cc2)=C(Br)C1=O`, the growth in test [1] is 43.6% (inactive); in [2] it was 55.2% (inactive); in test [3], 92.7% (inactive); in test [4] it was 108% (inactive); in test [5], 75.6% (inactive); in [6], 85.5% (inactive). Moreover, the growth in test [7] was 94.5% (inactive); in test [8], 105% (inactive); in [9], 96.7% (inactive); in [10], 95.7% (inactive).
On to `CN(C)c1ccc(/C=N/Nc2nc(N/N=C/c3ccc(N(C)C)cc3)nc(N3CCCCC3)n2)cc1`, for which the growth in [1] is -14.1% (active); in test [2] it was 32.6% (inactive); in [3], 56.6% (inactive); in [4] it was 96.1% (inactive); in [5], 106% (inactive); in test [6], 132% (inactive). Besides, the growth in [7] was 93.8% (inactive); in test [8] it was 65.6% (inactive); in [9] it was 106% (inactive); in test [10], 58.3% (inactive).
Consider `NNc1nnc2nc(Nc3ccccc3)nc(Nc3ccc(S(N)(=O)=O)cc3)n12`, for which the growth in test [1] is 93.3% (inactive); in test [2], 99.4% (inactive); in [3], 107% (inactive); in test [4] it was 103% (inactive); in test [5], 112% (inactive); in test [6], 113% (inactive). The growth in [7] is 98.3% (inactive); in test [8] it was 110% (inactive); in test [9], 99.6% (inactive); in test [10], 99.6% (inactive).
`CC1CCN(CC(=O)Nn2c(COc3ccccc3)nc3ccccc3c2=O)CC1`: the growth in test [1] is 30.5% (inactive); in test [2] it was 76.8% (inactive); in [3], 98.5% (inactive); in test [4], 101% (inactive); in test [5], 94.9% (inactive); in [6] it was 77% (inactive). In addition, the growth in [7] is 73.1% (inactive); in test [8], 94.8% (inactive); in test [9], 86.1% (inactive); in [10] it was 71.6% (inactive).
As to `Cc1cc(NS(=O)(=O)c2ccc(NC(=O)CSc3nc4ccccc4c(=O)n3-c3ccccc3)cc2)no1`, the growth is 97.9% (inactive) in test [1]; 110% (inactive) in test [2]; 102% (inactive) in test [3]; 92.7% (inactive) in [4]; 102% (inactive) in test [5]; 106% (inactive) in [6]. Also, the growth in test [7] is 97.6% (inactive); in test [8], 109% (inactive); in test [9], 93.3% (inactive); in test [10] it was 102% (inactive).
With `O=C(CSc1nnc(-c2ccc(Cl)cc2)n1-c1ccccc1)Nc1ccc(Cl)cc1`, the growth in [1] was 18.6% (inactive); in test [2], 31% (inactive); in [3] it was 31% (inactive); in test [4] it was 37.3% (inactive); in test [5] it was -55.8% (active); in [6], 75% (inactive). The growth in [7] is 23.3% (inactive); in test [8], 57.5% (inactive); in test [9] it was 38.4% (inactive); in [10], 34.7% (inactive).
Regarding `Cc1ccc2c(n1)C(=O)C(Cl)=C(Nc1ccc(C(F)(F)F)cc1)C2=O`, the growth was 10.5% (inactive) in test [1]; -8.81% (active) in test [2]; 39.3% (inactive) in [3]; 110% (inactive) in [4]; -96.4% (active) in [5]; 82.2% (inactive) in test [6]. Moreover, the growth in test [7] is -58.2% (active); in test [8], -48.6% (active); in test [9], 94.1% (inactive); in [10] it was 87.6% (inactive).
Consider `Cc1ccc2c(n1)C(=O)C(Cl)=C(Nc1ccccc1C(=O)OC(C)(C)C)C2=O`, for which the growth was -30.8% (active) in [1]; -31.8% (active) in test [2]; 66.8% (inactive) in [3]; 139% (inactive) in test [4]; -45.3% (active) in [5]; 105% (inactive) in [6]. Besides, the growth was 59.6% (inactive) in [7], -63.6% (active) in test [8], 84.1% (inactive) in test [9] and 64.2% (inactive) in test [10].
With `Cc1[nH]c(C(=O)Nc2ccccc2OCc2cccc(C(=O)NCCN)c2)cc1Cl`, the growth in test [1] is -3.39% (active); in [2], 89.6% (inactive); in test [3], 84.7% (inactive); in test [4] it was 97% (inactive); in test [5] it was 102% (inactive); in [6] it was 101% (inactive). For the same compound, the growth in test [7] was 94.5% (inactive); in test [8], 109% (inactive); in test [9], 102% (inactive); in test [10] it was 99.4% (inactive).
Consider `O=C(Nc1cccc(Cl)c1)Nc1nc2cc([N+](=O)[O-])ccc2o1`, for which the growth in test [1] was 57.8% (inactive); in test [2], 35.8% (inactive); in test [3], 33.9% (inactive); in test [4], 75.5% (inactive); in [5], 3.58% (active); in [6], 74.3% (inactive). The growth is 44.9% (inactive) in [7], -0.896% (active) in test [8], 71.4% (inactive) in test [9] and 22.6% (inactive) in test [10].
`CC(O)c1cccc(/C(N)=N/C(N)=N/c2nc3ccccc3s2)c1` (stereo not given): the growth in test [1] was 82.3% (inactive); in [2] it was 67.3% (inactive); in test [3], 97.2% (inactive); in test [4], 100% (inactive); in test [5], 105% (inactive); in test [6] it was 105% (inactive). Besides, the growth in [7] was 92.5% (inactive); in [8] it was 102% (inactive); in [9], 91.9% (inactive); in test [10], 95.6% (inactive).
Regarding `CCOC(=O)C1=C(C)NC(C)=C(C(=O)OCc2ccccc2)C1c1cccc(C#N)c1` (stereo not given), the growth is 21.7% (inactive) in test [1]; 32.3% (inactive) in test [2]; 48% (inactive) in test [3]; 61.3% (inactive) in [4]; 71.5% (inactive) in test [5]; 75.1% (inactive) in [6]. The growth in test [7] was 42.1% (inactive); in test [8], 23.6% (inactive); in test [9], 40.2% (inactive); in test [10] it was 22.7% (inactive).
`COc1ccc2c(c1)c(-c1nc(N)nnc1-c1c[nH]c3ccccc13)cn2C`: the growth in test [1] was 14.8% (inactive); in [2], 41.8% (inactive); in test [3] it was 51.3% (inactive); in test [4], 72.2% (inactive); in test [5], 66.4% (inactive); in test [6], 63% (inactive). Further, the growth in [7] was 30.5% (inactive); in [8], 19.7% (inactive); in [9] it was 35.3% (inactive); in test [10], 49.8% (inactive).
In the case of `CCOC(=O)c1ccccc1NC1=C(Cl)C(=O)c2nc(C)ccc2C1=O`, the growth in test [1] is 102% (inactive); in [2], 99.3% (inactive); in [3] it was 100% (inactive); in [4], 101% (inactive); in [5], 83.6% (inactive); in [6], 108% (inactive). Besides, the growth in test [7] is 91.4% (inactive); in test [8], 90.6% (inactive); in [9] it was 99% (inactive); in test [10], 93.9% (inactive).
In the case of `Cc1nc(N)sc1-c1csc(Nc2ccc(C(F)(F)F)cc2)n1`, the growth in test [1] was 18.9% (inactive); in test [2], 26.6% (inactive); in test [3], 49.4% (inactive); in test [4] it was 32.2% (inactive); in test [5] it was 42.7% (inactive); in [6], 65.5% (inactive). Moreover, the growth is 18.9% (inactive) in [7], 20.8% (inactive) in test [8], 32.4% (inactive) in test [9] and 27.3% (inactive) in test [10].
For `CC1=C(C)C(=O)C(Nc2cccc(C)c2)=C(Br)C1=O`, the growth in test [1] was 69.3% (inactive); in [2], 35.8% (inactive); in test [3], 95.7% (inactive); in test [4], 128% (inactive); in test [5], 69.3% (inactive); in test [6], 85.7% (inactive). Also, the growth was 84.5% (inactive) in test [7], 110% (inactive) in test [8], 96.1% (inactive) in [9] and 98.1% (inactive) in test [10].
With `N/C(=N\C(N)=N\c1nc2ccccc2s1)c1ccc(Cl)cc1`, the growth is -8.26% (active) in test [1]; 57% (inactive) in test [2]; 79.5% (inactive) in test [3]; 94.5% (inactive) in test [4]; 101% (inactive) in test [5]; 110% (inactive) in test [6]. In addition, the growth is 92% (inactive) in test [7], 98.4% (inactive) in [8], 105% (inactive) in [9] and 80.3% (inactive) in test [10].
Take `CC(C)=CCC[C@](C)(O)[C@H]1CC[C@]2(C)[C@@H]1CC[C@@H]1[C@@]3(C)CC[C@H](N)C(C)(C)[C@@H]3CC[C@]12C`: the growth in [1] is -24.4% (active); in test [2], -9.63% (active); in test [3], 98.1% (inactive); in test [4], 108% (inactive); in test [5] it was 97.5% (inactive); in [6] it was 104% (inactive). The growth was 93.3% (inactive) in test [7], 107% (inactive) in test [8], 94.6% (inactive) in test [9] and 88.9% (inactive) in [10].
With `CCOP(=O)(OCC)OC[C@]12CCC(C)(C)CC1C1=CC[C@@H]3[C@@]4(C)CCCNC(C)(C)[C@@H]4CC[C@@]3(C)[C@]1(C)CC2` (stereo not given in full), the growth in test [1] was -24.1% (active); in test [2], -1.77% (active); in test [3] it was 90.2% (inactive); in test [4], 102% (inactive); in [5] it was 80.9% (inactive); in test [6], 112% (inactive). The growth was 44.5% (inactive) in test [7], 97.1% (inactive) in test [8], 88.7% (inactive) in test [9] and 73.7% (inactive) in [10].
Consider `COc1cc(-c2nc(-c3ccccc3)[nH]c2-c2ccnc(NCCCNS(=O)(=O)c3ccc(C)cc3)n2)ccc1F`, for which the growth in test [1] is 89.4% (inactive); in test [2], 54% (inactive); in test [3], 83.8% (inactive); in test [4], 119% (inactive); in test [5], 108% (inactive); in [6] it was 148% (inactive). Moreover, the growth is 95.2% (inactive) in test [7], 119% (inactive) in [8], 107% (inactive) in [9] and 89.8% (inactive) in test [10].
